Measurements published in PubChem BioAssay (NCI).
Where “and” joins values, the source holds several entries; their conditions need not be identical. Equal entries are not always repeated. The panel holds about 79,000 compounds, 15% with a hit somewhere; the sample as a whole holds those more often. Some compounds were tested as several samples or in several runs, with calls that do not always agree. Calls of active or inactive are those of the source. No stated cut-off is given here; in the data, active means growth inhibition above about 70%; inactive means the rest.

Key:
[1] = NCI Yeast Anticancer Drug Screen. Data for the rad50 strain (AID 155);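 further: 0% = growth of vehicle-only cultures of the same strain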; conditions: S. cerevisiae rad50 strain growth inhibition, stronger effect = higher value
How it was run: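 DNA repair mutant yeast, compound exposure, growth read-out; inhibition is taken relative to vehicle.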

[2] = NCI Yeast Anticancer Drug Screen. Data for the mec2-1 strain (AID 157); conditions: S. cerevisiae mec2-1 strain, stronger effect = higher value
How it was run: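 Readout is yeast growth inhibition, normalised to vehicle-treated controls, in the mec2-1 strain exposed to compound.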

[3] = NCI Yeast Anticancer Drug Screen. Data for the sgs1 mgt1 strain (AID 161);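 further: 0% = growth of cultures given vehicle only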; conditions: S. cerevisiae sgs1 mgt1 strain, stronger effect = higher value
How it was run: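 Compounds are added to genetically altered yeast, and growth is compared with cultures given vehicle alone to give percent inhibition.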

[4] = NCI Yeast Anticancer Drug Screen. Data for the cln2 rad14 strain (AID 165);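 further: 0% = growth equal to vehicle treated cultures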; conditions: S. cerevisiae cln2 rad14 strain, stronger effect = higher value
How it was run: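 Relative to vehicle controls, growth inhibition of compound-treated cln2 rad14 yeast was recorded.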

[5] = NCI Yeast Anticancer Drug Screen. Data for the bub3 strain (AID 167); conditions: S. cerevisiae bub3 mutant strain, stronger effect = higher value
How it was run: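 In this screen, a yeast mutant lacking normal mitotic checkpoint function is challenged with compound. Relative growth versus vehicle gives the inhibition value.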

[6] = NCI Yeast Anticancer Drug Screen. Data for the mlh1 rad18 strain (AID 175); conditions: S. cerevisiae mlh1 rad18 strain growth inhibition, stronger effect = higher value
How it was run: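 Test agents were incubated with a yeast strain of defined genotype (DNA damage repair defect). Inhibition of growth was derived by comparison with vehicle-exposed cultures.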

[7] = at 5.0 µM (retest, dose inferred, filed as 0.5)
[8] = at 50.0 µM (retest, dose inferred, filed as 5.0)

Measured: growth inhibition

CCc1ccc([O-])c(C=NCCCN(C)CCCN=Cc2cc(C)ccc2[O-])c1.[Co+3].[N-]=[N+]=[N-]
inactive: [1]; [7] -10% | [1]; [8] 7% | [1]; at 50.0 µM 22.1% | [2]; [7] -8% | [2]; [8] 15% | [2]; at 50.0 µM -12.9% | [3]; [7] -4% | [3]; [8] 6% | [3]; at 50.0 µM 50.5% | [4]; [7] -20% | [4]; [8] 0% | [4]; at 50.0 µM -34.5% | [5]; [7] 1% | [5]; [8] 8% | [5]; at 50.0 µM -11.2% | [6]; [7] -4% | [6]; [8] -7% | [6]; at 50.0 µM 0.85%

CC(C(=O)C1CCCCC1)[n+]1ccccc1 (centres undefined)
inactive: [1]; [7] 1% | [1]; [8] -2% | [1]; at 50.0 µM -1.2% | [2]; [7] 1% | [2]; [8] 1% | [2]; at 50.0 µM 1.3% | [3]; [7] 0% | [3]; [8] -2% | [3]; at 50.0 µM -2.3% | [4]; [7] 9% | [4]; [8] -2% | [4]; at 50.0 µM 48.5% | [5]; [7] 3% | [5]; [8] 1% | [5]; at 50.0 µM 11.2% | [6]; [7] -4% | [6]; [8] -6% | [6]; at 50.0 µM -5.85%

O=C1[O][Hg][c]2cccc3cccc1c23
inactive: [5]; [8] 58%
active: [1]; [7] 99% | [1]; [8] 99% | [1]; at 50.0 µM 98.3% | [2]; [7] 100% | [2]; [8] 99% | [2]; at 50.0 µM 99% | [3]; [7] 99% | [3]; [8] 99% | [3]; at 50.0 µM 98.9% | [4]; [7] 89% | [4]; [8] 99% | [4]; at 50.0 µM 98.2% | [5]; [7] 100% | [5]; at 50.0 µM 98.2% | [6]; [7] 100% | [6]; [8] 99% | [6]; at 50.0 µM 97.5%

CC(Cl)CNC(C)C (centres undefined)
inactive: [1]; [7] -156% | [1]; [8] -171% | [1]; at 50.0 µM 4.95% | [2]; [7] -50% | [2]; [8] -57% | [2]; at 50.0 µM -9.4% | [3]; [7] -64% | [3]; [8] -67% | [3]; at 50.0 µM 3.25% | [4]; [7] -54% | [4]; [8] -67% | [4]; at 50.0 µM 24.5% | [5]; [7] -67% | [5]; [8] -80% | [5]; at 50.0 µM -7.95% | [6]; [7] -137% | [6]; [8] -120% | [6]; at 50.0 µM 6.1%

ClC(C[n+]1ccccc1)c1ccccc1 (centres undefined)
71% (active) and -9.25% (inactive): [1]; at 50.0 µM
inactive: [1]; [7] 8% | [1]; [8] 22% | [2]; [7] 3% | [2]; [8] 16% | [2]; at 50.0 µM 34.2% and -1.25% | [3]; [7] 10% | [3]; [8] 35% | [3]; at 50.0 µM 64.4% and -1.8% | [4]; [7] 4% | [4]; [8] 3% | [4]; at 50.0 µM -2.5% and 7.5% | [5]; [7] 1% | [5]; [8] 6% | [5]; at 50.0 µM 26.4% and 11.1% | [6]; [7] 10% | [6]; [8] 51% | [6]; at 50.0 µM 60.6% and 4.6%

CCCCCCC1CC2(Cl)C(Cl)=C(Cl)C1(Cl)C2(Cl)Cl (centres undefined)
inactive: [1]; [7] 32% | [2]; [7] 34% | [3]; [7] 53% | [4]; [7] 19% | [5]; [7] 20% | [6]; [7] 54%
active: [1]; [8] 99% | [1]; at 50.0 µM 99.7% | [2]; [8] 100% | [2]; at 50.0 µM 99.8% | [3]; [8] 99% | [3]; at 50.0 µM 99.8% | [4]; [8] 99% | [4]; at 50.0 µM 99.6% | [5]; [8] 99% | [5]; at 50.0 µM 99.7% | [6]; [8] 99% | [6]; at 50.0 µM 99.5%

CCC1(O)C(=O)OCc2c1cc(C)[nH]c2=O (centres undefined)
inactive: [1]; [7] -124% | [1]; [8] -25% | [1]; at 50.0 µM 0.75% | [2]; [7] -42% | [2]; [8] -45% | [2]; at 50.0 µM 0.1% | [3]; [7] -57% | [3]; [8] -45% | [3]; at 50.0 µM -5.5% | [4]; [7] -62% | [4]; [8] -64% | [4]; at 50.0 µM 23.9% | [5]; [7] -75% | [5]; [8] -56% | [5]; at 50.0 µM 4.45% | [6]; [7] -157% | [6]; [8] -85% | [6]; at 50.0 µM 4.95%

O=[N+]([O-])c1cc([N+](=O)[O-])c2cccnc2c1O
inactive: [1]; [7] -4% | [1]; [8] 3% | [2]; [7] -10% | [2]; [8] -10% | [3]; [7] -3% | [3]; [8] 11% | [4]; [7] 2% | [4]; [8] -2% | [5]; [7] -7% | [5]; [8] -11% | [6]; [7] -4% | [6]; [8] -7%
active: [1]; at 50.0 µM 98.6% | [2]; at 50.0 µM 98.3% | [3]; at 50.0 µM 97.5% | [4]; at 50.0 µM 94.3% | [5]; at 50.0 µM 98% | [6]; at 50.0 µM 96.8%
